Most compounds without a hit are left out; they make up all but 21% or so of the library.
CHX counter = Cycloheximide Counterscreen for Small Molecule Inhibitors of Shiga Toxin | cell reporter, cycloheximide protein synthesis inhibition counterscreen | max response, % | 12% of 300,000 active | AID 2314, 2010; in the data active = max response mostly above about 13%, no sharp cut-off; inactive = mostly below about 14%; note: read at 38.3 µM for the half of the compounds with a filed dose; 0% is about no effect
HCV inh = qHTS Assay for Inhibitors of Hepatitis C Virus (HCV); Huh7.5.1 HCVcc-Cre infection, luciferase reporter, 44 h; Potency, µM (top dose mostly 41.8 µM), inactives show at the highest dose activity change, negative = inhibition, hits mostly inhibitors; 3.4% of 340,000 active; AID 651820, 2012; note: potency is the fitted concentration of half-maximal effect; % is set by controls: 0 for no effect and ±100 for the full control effect
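Cells (1,000/well) were plated 4 h before compound, then infected with HCVcc-Cre virus (~0.5 moi). After 44 h further culture, infection was read as luciferase luminescence following a 15 min substrate incubation at room temperature.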
Pf growth 48h = Primary qHTS for delayed death inhibitors of the malarial parasite plastid, 48 hour incubation; 5.9% of 310,000 active; P. falciparum luciferase growth in erythrocytes, 48 h; AID 504832, 2011; Potency, µM (top dose mostly 28.7 µM), inactives show top-dose activity change, negative = inhibition, most hits filed as inhibitors; note: potency is the fitted concentration of half-maximal effect; % is set by controls: 0 for no effect and ±100 for the full control effect
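Cell-based growth assay: transgenic P. falciparum expressing firefly luciferase, cultured in red cells within RPMI 1640 containing 0.5% w/v Albumax, 24 mM bicarbonate and gentamycin. A drop in luciferase activity indicates inhibition.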
Shiga inhibitor = A qHTS for Small Molecule Inhibitors of Shiga Toxin. Vero cells, Shiga toxin protein synthesis inhibition reporter. inhibition, % at 38.7 µM. 9.2% of 290,000 active; in the data active = inhibition mostly above about 28%, no sharp cut-off; inactive = mostly below about 43%; note: 0% is about no effect
Pf growth 96h = Primary qHTS for delayed death inhibitors of the malarial parasite plastid, 96 hour incubation | P. falciparum luciferase reporter growth, 96 h | Potency, µM (titrated, usually from 28.7 µM), without a hit: at the highest dose activity change, negative = inhibition, usual class: inhibitors | 6.9% of 320,000 active; note: potency is the fitted concentration of half-maximal effect; % is set by controls: 0 for no effect and ±100 for the full control effect
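Two-generation exposure (96 h) targets delayed-death phenotype. Reporter parasites carrying integrated firefly luciferase, in red cells at 2% hematocrit and 0.05% parasitemia final, kept at 37 C, 5% CO2; luminescence loss indicates inhibition.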
AMA1 RON2 block = qHTS for Inhibitors of AMA1-RON; Towards Development of Antimalarial Drug Lead: Primary Screen; AlphaScreen AMA1-biotinylated RON2 peptide binding; Potency, µM (top dose mostly 58.2 µM), for the others: top-dose activity change, negative = inhibition, actives largely listed as inhibitors; AID 720542, 2013; 0.2% of 360,000 active;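 note: potency is the fitted concentration of half-maximal effect; 0% = vehicle wells and -100% = peptide control; nearly all actives have a fitted effect of over 45% in size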
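AMA1 (3D7) with his tag at 25 nM final met compounds first, then biotinylated RON2 peptide at 25 nM; detection used donor plus acceptor beads, 10 µg/mL apiece, read by AlphaScreen after 30 min at room temperature.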
* hit, by the source's call; ? = inconclusive; nt = no result given; ! = not confirmed by another sample; [ ] = remark or other dose. Unless noted, calls come from the whole dose curve; as a rule, active = well fitted curve in the direction sought with a large enough effect; inconclusive = small, poorly fitted or top-dose-only effect, or another doubt; inactive = no such curve, though single readings can be large; an effect the other way counts as inactive or inconclusive.

SMILES	CHX counter	HCV inh	Pf growth 48h	Shiga inhibitor	Pf growth 96h	AMA1 RON2 block
Cn1c(=O)c2c(ncn2CCO)n(C)c1=O	-7	13%	7%	-7	4.3µM*	-7%
Cc1cc(N2CCOCC2)ccc1/C=C1\NC(=O)N(CC(=O)Nc2ccc(F)cc2)C1=O	23*	3%	58%	91*	2.9µM*	-2%
CCOC(=O)c1c(NC(=O)CSc2nnc(N)s2)sc(C)c1-c1ccc(C)cc1	-3	25µM*	?	-4	10µM*	22%
O=C(c1ccccc1Cc1ccccc1)N1CCN(S(=O)(=O)c2ccc(F)cc2)CC1	nt	36%	?	nt	?	18%
CC(=O)NC(=Cc1ccccc1)C(=O)N1CCCC1C(=O)O (stereo not drawn)	nt	nt	nt	nt	nt	-4%
CCSc1nnc(NC(=O)c2ccccc2C)s1	36*	25%	292%	125*	?	9%
CC(NC(=O)C1CC1)C(c1cccs1)N1CCOCC1 (stereo not drawn)	7	10%	-3%	-8	57%	-3%
CCCCn1ccnc1C(=O)c1cc(S(=O)(=O)N2CCOCC2)ccc1C	1	11µM*	nt	-11	-26%	-3%
COc1ccc(NCc2cc(=O)oc3cc(NC(C)=O)ccc23)cc1	6	-17%	?	2	-21%	-4%
Nc1[nH]c(C(=O)c2ccccc2)c(-c2ccc(C(F)(F)F)cc2)c1C(=O)NCc1ccc(Cl)cc1Cl	nt	nt	nt	nt	nt	2%
O=C(Cn1c(=O)c(=O)n(Cc2ccccc2)c2ccc(Cl)cc21)Nc1cccc(F)c1	-1	?	2%	-8	13µM*	6%
Cc1ccccc1NC(=O)Cc1nc(COC(=O)c2ccc(O)cc2O)cs1	4	nt	-10%	-3	?	-6%
O=[N+]([O-])C(/C=C(\Cl)[N+](=O)[O-])=C1N(Cc2ccc(Cl)nc2)CCN1Cc1ccc(Cl)nc1	7	?	2.3µM*	16	6.6µM*	-3%
O=S(=O)(c1cccc(Br)c1)N1CCN(c2ncnc3scc(-c4ccccc4)c23)CC1	nt	?	nt	nt	nt	-9%
O=C(Nc1ccccc1)c1ccc(-c2ccc(F)cc2)s1	36*	-2%	5%	88*	54%	5%
Cc1ccc(CN(Cc2ccccc2)C(=S)NCC(=O)NCc2cccnc2)o1	12	10%	12µM*	-7	-5%	0%
Fc1cccc(Cc2c(-c3ccco3)nc3ccc(Br)cn23)c1	nt	nt	nt	nt	nt	-19%
CCCOc1ccc(NC(=O)C2CC(=O)N/C(=N/N=C(C)/C=C/c3ccc(N(C)C)cc3)S2)cc1 (stereo not drawn)	40*	-1%	46%	82*	?	6%
CCCCN1C[C@H](COC(=O)CCC)Oc2cccc(F)c2S1(=O)=O	nt	24%	nt	nt	nt	21%
CCOC(=O)c1cnc(Nc2nc3ccccc3o2)nc1C	36*	-9%	nt	68*	157%	33%
Cc1[nH]n(-c2ccccc2)c(=O)c1N=Nc1ccc(Cl)cc1	0	20%	17%	nt	0%	-14%
COc1ccc2ccccc2c1/C=N/Nc1ccc(Cl)c(C(=O)O)c1	15	12%	-11%	56*	?	-4%
N#C/C(=C/c1ccc2c(c1)OCO2)C(=O)NCCc1c[nH]c2ccccc12	-1	-9%	?	7	0%	?
CC(C)(C)c1cc(NC(=O)C2CCCO2)no1 (stereo not drawn)	33*	16%	194%	47*	31%	-5%
Cc1nc2c(-c3ccccc3)c(C)nn2c(C)c1CCC(=O)NC(C)CCc1ccco1 (stereo not drawn)	-4	-16%	nt	-13	10µM*	-6%
SMILES	CHX counter	HCV inh	Pf growth 48h	Shiga inhibitor	Pf growth 96h	AMA1 RON2 block
COc1ccc(Cc2nnc(SC)n2-c2ccc(F)cc2)cc1OC	nt	nt	nt	nt	nt	-17%
CSc1ccccc1NC(=O)Nc1cccc(F)c1	22*	-5%	91%	41*	4%	1%
CC(C)N(Cc1cc2ccccc2[nH]c1=O)C(=O)c1cccnc1	2	-7%	47%	-13	18%	8%
CCN1CCN(C2=C(NS(=O)(=O)c3ccc(C)cc3)C(=O)c3ccccc3C2=O)CC1	23*	?	2.9µM*	38	1.7µM*	0%
COc1cc(SC)ccc1C(=O)Nc1cccc(C)n1	33*	13µM*	88%	84*	5%	0%
Cc1cc(/C=C2\Cc3ccccc3C2=O)c(C)n1-c1ccccc1	80*	?	-25%	159*	48%	-7%
CN(Cc1ccccc1)C(=O)Nc1c(Cl)cccc1Cl	nt	nt	nt	nt	nt	0%
COc1ccc(C(=O)c2c[nH]c(C(=O)N=CN(C)C)c2)cc1	20*	7%	31%	42*	44%	-16%
O=C(NCC1COc2ccccc2O1)c1ccc(Cl)c(S(=O)(=O)N2CCOCC2)c1 (stereo not drawn)	nt	?	?	nt	13µM*	3%
CC(C)CN1CCC(=O)N(CCSc2ccc(Br)cc2)CC1	25	40%	93%	53*!	?	28%
COc1cc(/C=N/NC(=O)c2ccccn2)cc2c1OCO2	57*	6%	167%	107*	2%	74%
O=C(C1CCCN(S(=O)(=O)c2ccc(Cl)cc2)C1)N(Cc1cccs1)C1CC1 (stereo not drawn)	-1	10µM*	13µM*	13	1%	0%
COCCNC(=O)C1(C)CCCN(Cc2noc(-c3ccccc3OC)n2)C1 (stereo not drawn)	nt	nt	nt	nt	nt	-1%
COC(=O)C(c1ccccc1)C(C(=O)OC)c1ccccc1 (stereo not drawn)	-1	18%	25%	-5	0%	0%
COc1ccc(NC2=NCC(Cc3ccc(Br)cc3)S2)cc1 (stereo not drawn)	3	?	?	12	?	18µM*
Cc1ccc(-c2csc(C(O)c3ccc(F)c(F)c3)n2)cc1C (stereo not drawn)	nt	nt	nt	nt	nt	15%
O=C(Nc1ccc(-c2nc3ccccc3s2)c(O)c1)C1=COCCO1	131*	?	87%	73*	180%	-4%
COc1ccc(N2CCn3c2nc2c3c(=O)n(CCc3ccccc3)c(=O)n2C)c(OC)c1	0	nt	-6%	-9	12µM*	nt
Clc1c(-c2ccccc2)nnn1-c1ccccc1	56*	18%	266%	105*	281%	-4%

High-throughput results as filed in PubChem.
